The full list was thinned out, with hits kept by preference.
HIV RNase H inh-1: blocks HIV-1 RNase H cleavage of RNA/DNA duplex | P04585 | RT-RNase H RNA/DNA duplex cleavage, fluorescence | inhibition, % at 10 µM | 65,000 tested, 1.9% active | AID 565; in the data active means inhibition above about 50%
HIV RNase H inh-2: confirmation of HIV-1 reverse transcriptase RNase H inhibitors; Recombinant RT RNase H, fluorescent RNA/DNA duplex cleavage; 1,000 tested, 39% active; shares compounds with HIV RNase H inh-1; inhibition, % at 10 µM; in the data active means inhibition above about 48%
* = called active by the depositor; ? = inconclusive.

SMILES	HIV RNase H inh-1	others
COC(=O)c1sc(NC(C)=O)c(C(=O)OC)c1C	58*	HIV RNase H inh-2=0
CCN1CCN(c2ccc(-n3c(C)nc4c(cnn4-c4ccccc4Cl)c3=O)cc2)CC1	-16
Nn1c(SCC(=O)Nc2ccc3c(c2)OCO3)nnc1-c1ccncc1	11
COC(=O)c1ccc(Cn2cnc3c(sc4nc(N5CCOCC5)c5c(c43)CCCC5)c2=O)o1	64*	HIV RNase H inh-2=?
Nc1nc(-c2ccco2)cs1	41
Cc1ccc(/C=c2/sc3nnc(-c4ccccc4Cl)n3c2=O)o1	19
COc1cc(OC)c(C2C(C#N)=C(N)OC3=C2C(=O)CC(C)(C)C3)cc1OC (stereo not given)	-4
C=CC[N+](C)(C)CCCNC(=O)/C=N/O	-17
Cc1cccc(-c2nnc(SCc3cc(=O)[nH]c4ccccc34)n2C)c1	9
CCCC1C2CN(C(C)C)CC=C2C(C#N)=C(N)C1(C#N)C#N (stereo not given)	0
CCOC(=O)N1CCN(c2ccc3nnnn3n2)CC1	-13
Cc1nc2cc(C(=O)O)ccc2s1	4
N#Cc1c(NC(=O)CN2CCN(S(=O)(=O)c3ccc4c(c3)OCCO4)CC2)sc2c1CCC2	70*	HIV RNase H inh-2=78*
CCc1ccccc1NC(=O)CSc1nc2c(c(-c3ccco3)c1C#N)CCCC2	40
CCOC(=O)c1ccc(NC2OC(=O)c3ccccc32)cc1 (stereo not given)	-2
Cc1ccc(-c2n[nH]c(=S)n2C)cc1	-9
C=CCOc1c(CNc2nccs2)cccc1OCC	3
Cc1cc(C)nc(SCc2nc(N)nc(-c3ccccc3O)n2)n1	-32
CCOC(=O)c1nn(-c2ccccc2)c(C#N)c1NC(=O)c1nn(CC)cc1Br	-3
CCCc1cc(C(=O)Nc2cccc(C(C)=O)c2)no1	-7
CCOC(=O)c1oc2ccc(Br)cc2c1CSc1nnc(C)s1	-42
Cc1nc(-c2cccc(S(=O)(=O)N3CC(C)OC(C)C3)c2)cs1 (stereo not given)	-11
Clc1cc2c(c(Cn3cnc4ccccc43)c1)OCOC2	-97
CC1CCN(S(=O)(=O)c2ccc(NC(=O)Cn3nnc(-c4ccccc4)n3)cc2)CC1	70*	HIV RNase H inh-2=68*
COc1ccc(CC(=O)NC2CCN(CC(=O)Nc3ccc4c(c3)OCCO4)CC2)cc1OC	-3
SMILES	HIV RNase H inh-1	others
Cc1sc(NC(=O)c2oc3ccccc3c2C)c(C#N)c1C	57*	HIV RNase H inh-2=83*
Cc1ccc(C2c3c(oc4ccccc4c3=O)C(=O)N2c2nnc(C)s2)o1 (stereo not given)	-1
Clc1ccc(Cl)c(-c2nn3c(Cn4cnc5ccccc54)nnc3s2)c1	-30
CCCCCCn1c(SCCC)nc2c1c(=O)[nH]c(=O)n2C	-2
Cc1cc(C)cc(OCC(=O)NCc2nc(-c3ccccc3)no2)c1	-4
Cc1ccc(NC(=O)c2cc(NC(=O)c3ccco3)ccc2N2CCCCC2)cc1	58*	HIV RNase H inh-2=31
CCc1ccccc1NC(=O)CN1CCC(NC(=O)COC)CC1	-1
COCCn1c(C)cc(C(=O)CSc2nc(C)cc(C)c2C#N)c1C	-61
COc1nc(N2CCCC2)nc(-n2cc(-c3ccccc3)nn2)n1	-17
CCOC(=O)c1[nH]nc2c1C(=O)N(Cc1ccccc1)C2=O	-24
Cc1cnc(C(=O)Nc2ccc(F)c(F)c2)cn1	51*	HIV RNase H inh-2=26
COc1ccc(OC)c(NC(=O)CS(=O)(=O)c2ccccc2)c1	-5
COc1ccc(CC(=O)Nc2ccc(-c3noc(-c4cccc(OC)c4)n3)cc2)cc1	79*	HIV RNase H inh-2=62*
CC1CCCN(S(=O)(=O)c2ccc(C(=O)Nc3nnc(-c4ccccc4Cl)o3)cc2)C1 (stereo not given)	22
Cc1ccnc(NC(=O)CN(C)S(=O)(=O)c2cccc3nsnc23)c1	-34
C=CCNC(=O)c1ccc2c(c1)nnn2C	-5
COc1ccc(-c2ccc(-c3noc(C(C)C)n3)c(OC)n2)cc1	0
CCn1c(=NC(=O)c2ccc(N3C(=O)CCC3=O)cc2)sc2c(OC)ccc(OC)c21	56*	HIV RNase H inh-2=?
Cc1cc(C)nc(-n2nc(C)c3c(=O)[nH]c(C(F)(F)F)nc32)n1	-4
CCOc1cc(S(=O)(=O)NCc2ccccn2)c(C)cc1C	-6
CCCCOc1ccc(Cl)cc1CSc1nnc(C)n1N	-10
COc1ccc(NC(=O)CSc2nccc(C)n2)cc1	-11
Nn1c(SC/C=C/c2ccccc2)nnc1-c1ccccn1	15
O=C(NCCc1ccncc1)Nc1ccccc1Cl	-9
Cc1ccc(NC(=O)COS(=O)c2ccc(C)cc2)cc1 (stereo not given)	-4
SMILES	HIV RNase H inh-1	others
OCc1nc2ccccc2n1CCCOc1ccc(Br)cc1	-15
CCOc1nc(SCCOc2ccccc2)nc(N(C)C)n1	-42
CCCCN(C)C(=O)c1coc(=O)c2ccccc12	-6
CCSc1nc2c(cnn2-c2ccc(C)c(C)c2)c(=O)[nH]1	-5
Cc1sc(NC(=O)CSc2nnc(-c3ccc(F)cc3)o2)c(C#N)c1C	6
NC(=O)c1c(N)sc2c1CCCCC2	73*	HIV RNase H inh-2=-1
Cc1ccc2oc(=O)c3cnn(CC(=O)NC4CCN(Cc5ccccc5)CC4)c3c2c1	-12
O=C1NCCCC2c3c(cc(Br)c(O)c3Br)OC12N1CCOCC1 (stereo not given)	22
COc1cc(OC)c(C2CC(=O)N3CN(c4ccc(C)cc4)CSC3=C2C#N)cc1OC (stereo not given)	30
CNC(=O)N(C1=NCC(C)(C)S1)c1ccc(F)c(Cl)c1	-28
CC(C)(C)c1ccc(-c2nnc3sc(-c4ccncc4)nn23)cc1	95*	HIV RNase H inh-2=58*
CCOC(=O)c1c(N)sc(C(=O)N2CCCCCC2)c1C	1
CC(C)c1nc2sc3c(SCC(=O)NCc4ccco4)ncnc3c2c2c1CCC2	71*	HIV RNase H inh-2=35*
O=C(c1ccccc1F)N1CCN(S(=O)(=O)c2ccc(S(=O)(=O)N3CCCCC3)cc2)CC1	77*	HIV RNase H inh-2=78*
CC1Oc2ccccc2N(Cc2ccccc2F)C1=O (stereo not given)	90*	HIV RNase H inh-2=12
COc1cc(NC(=O)c2cccs2)c(OC)cc1NC(=O)CCn1nnc2ccccc21	-2
C=CCNC(=O)c1c(N)n(-c2ccc3c(c2)OCO3)c2nc3ccccc3nc12	57*	HIV RNase H inh-2=54*
O=C1CC(N2CCC(O)(c3ccc(Cl)cc3)CC2)C(=O)N1Cc1ccc(N2CCCC2=O)cc1 (stereo not given)	8
COc1cc(C2C(C#N)=C(N)Oc3cc(C)n(CCc4ccccc4)c(=O)c32)cc2c1OCO2 (stereo not given)	77*	HIV RNase H inh-2=28
COC(=O)c1ccccc1NC(=O)c1sc(N)nc1C	-40
C=CCn1c(-c2ccoc2)n[nH]c1=S	-18
Cc1c(NC(=O)CC2CC(C)OC2=O)c(=O)n(-c2ccccc2)n1C (stereo not given)	4
CCn1cc(C(=O)NCc2ccco2)c(=O)c2cc(S(=O)(=O)N3CCC(C)CC3)ccc21	-22
CCOC(=O)c1c(NC(=O)c2ccoc2C)sc2c1CCC2	11
COc1cc(C2CC(=O)N3CN(Cc4ccco4)CSC3=C2C#N)ccc1OCc1ccccc1 (stereo not given)	11
OCn1ncn(-c2ccccc2)c1=S	9
CCC1CCCCN1C(=O)CSc1nnc(CNC(=O)COc2ccc(Cl)cc2)o1 (stereo not given)	-4

Screening results from PubChem.
